Hit rate of the full screen: of about 48,000 compounds, about 13,000 (27%) showed an effect of 50% or more. Some of the results follow.

The assay has as its system Wolbachia pipientis. Description: Anti-Wolbachia Cell-Based Screen. Details: scale not given: in the data most compounds retested in dose-response had high values. The format is functional. The settings on record: 5 µM.
Regarding `COCCN1CCOCC12CCN(c1ccc(C#N)cc1)CC2.O=C(O)C(F)(F)F`, the “Percent Effect” value came out at 1.624%.
With `CCC1CN(C(=O)c2ccccc2C(C)=O)CCN1C(C)C` (stereo not given), the “Percent Effect” value is 1.877%.
Under `O=C(COC1CCCCC1)N1CCCC(n2ccnc2)C1` (stereo not given) stands 76.06%.
Consider `Cc1cc(CNC(=O)c2ccc(C(C)N3CCCCC3)o2)[nH]n1` (stereo not given), for which the “Percent Effect” value turned out to be -3.545%.
For the compound `O=C1NCCN(CC2CC2)C12CCN(Cc1ccc3c(c1)OCO3)CC2`, the “Percent Effect” value was -10.73%.
Turning to `CC(C)NC(=O)C(C)S(=O)(=O)c1cc2c(cc1Cl)OCCO2` (stereo not given), the “Percent Effect” value is given as -0.523%.
Under `NCCN1C(=O)CC[C@H]2CN(Cc3ccc4occc4c3)CC[C@H]21` stands -1.233%; under `CCn1cnnc1CNC(=O)c1ccc(Br)cc1F`, -45.58%; under `Cc1cc(C)c(Cn2cncn2)cc1CN1CC[C@H](CO)[C@@H](O)C1`, 2.193%.
For `O=C(CCc1ccc(Br)cc1F)NS(=O)(=O)c1ccc2c(c1)OCCO2` the value was -3.282%.
Turning to `O=C(Nc1ccc(-c2csnn2)cc1)N1CC[C@H](O)C1`, the “Percent Effect” value is recorded as -5.302%.
Take `CN(C)C(=O)c1cccn1-c1ccc2c(c1)OCCO2`: the “Percent Effect” value was found to be 99.12%.
As for `O=C(NCCn1ccc(-c2ccncc2)n1)c1ccncc1`, the “Percent Effect” value is -0.4931%.
Turning to `C=C(C)CN(CC)S(=O)(=O)c1cccc(F)c1C#N`, the “Percent Effect” value is reported as -7.097%.
As to `OC1CCN([C@@H]2CCN(c3nc(-c4ccccc4)no3)C[C@H]2O)CC1`, the “Percent Effect” value was found to be -5.249%.
Regarding `Cc1n[nH]/c(=N\C(=O)c2c3c(nc4onc(C)c24)CCC3)s1`, the “Percent Effect” value was determined as 84.01%.
`CN(C)CCCNC(=O)c1cc(Cl)ccc1Cl`: the “Percent Effect” value was determined as 87.97%.
For `Cc1ccoc1C(=O)N1CCc2ncnc(-c3cnn(C)c3)c2CC1` the value was 95.42%.
In the case of `Cc1ccc2c(c1)SCC(=O)N2CC(=O)N1CCCC1c1cc(C)no1` (stereo not given), the “Percent Effect” value is reported as 3.294%.
On to `O=C(c1cc2c(s1)CCC2)N1CCCCC1Cn1cccn1` (stereo not given), for which the “Percent Effect” value is -2.201%.
For the compound `CNC(=O)C1CCN(c2cc(C3CCNCC3)nc(C)n2)C1` (stereo not given), the “Percent Effect” value was determined as 9.34%.
Under `CNc1nc(C2CCCCN2C(=O)C(C)(C)OC)nc2c1CN(C)CC2` (stereo not given) stands 100.3%; under `Fc1ccc(CN2CCOCC3(CCN(Cc4nccs4)C3)C2)cc1.O=C(O)C(F)(F)F.O=C(O)C(F)(F)F` (stereo not given), 2.438%; under `O=C(C1CCCO1)N1C[C@@H]2CCN(c3cnccn3)C[C@@H]2C1.O=C(O)C(F)(F)F` (stereo not given in full), 102.5%.
For `O=S1(=O)CCC(S(=O)(=O)c2cccc(S(=O)(=O)N3CCCC3)c2)C1` (stereo not given), the “Percent Effect” value is listed as 102.5%.
For `CC(C)NC(=O)Nc1ccc(CS(C)(=O)=O)cc1` the value was 125.1%; for `N#Cc1cccc(N2CCCC3(C2)CN(c2ncccn2)CCO3)n1.O=C(O)C(F)(F)F` (stereo not given), -0.7909%; for `CCn1c(CN2CCCN(C(=O)OC)CC2)nc2c(F)cccc21`, -3.965%.
On to `CN(Cc1ccco1)C(=O)C1CSCN1C(=O)c1cccnc1` (stereo not given), for which the “Percent Effect” value is reported as 0.06211%.
Turning to `CCn1cnnc1CNC(=O)N1CCN(c2ccc(OC)cc2)CC1`, the “Percent Effect” value amounted to 88.94%.
Under `Cc1ccc(F)c(OC2(C(=O)O)CCN(C(=O)c3ccncc3)CC2)c1` stands 12.09%; under `Cc1nc(-c2noc3ccc(C(=O)NCCN4CCOCC4)cc23)cs1`, -14.65%; under `CC(C)NC(=O)[C@@H]1CC[C@@H]2[C@@H](CCN2Cc2cn(C)c3ccccc23)O1.O=C(O)C(F)(F)F`, -4.98%.
`CN1CC(C(=O)NCCc2ccn(-c3ccc(F)cc3)n2)CC1=O` (stereo not given): the “Percent Effect” value is -45.08%.
Consider `O=C(N1CCCC1)N1CCC(Nc2ccncn2)CC1`, for which the “Percent Effect” value was 4.287%.
For `CC(C)CC(=O)Nc1c(-c2ccc(F)cc2)ncn1C` the value was 20.71%; for `Cc1cccc(CN2CCc3ncnc(-c4ccsc4)c3CC2)n1.O=C(O)C(F)(F)F`, 18.15%; for `CNc1cncc(C2CCCN2Cc2ccccn2)n1` (stereo not given), -6.614%.
For `COc1ccc(Oc2ccc(C(F)(F)F)cn2)cc1CN1CCCC1` the value was -1.522%; for `CC(C)(C)c1n[nH]c(C2CN(C(=O)CCC3CC3)CCO2)n1` (stereo not given), -7.383%; for `COc1ncccc1CNc1cc(N2CCCC2CO)ncn1` (stereo not given), 0.4879%.
Under `COc1nccc(N2CCN(Cc3ccc(C)cc3)C(=O)C2)c1C#N` stands 5.242%; under `COC(=O)CC(c1ccc(OC)c(OC)c1)c1oc(C)cc(=O)c1O` (stereo not given), 10.24%; under `CCCS(=O)(=O)NCC1OCCc2cn(CC3CCOCC3)nc21` (stereo not given), -15.6%.
With `Cc1cc(N(C)C)nc(N2CCN(C(C)c3nc(C)no3)CC2)n1` (stereo not given), the “Percent Effect” value was 5.095%.
For `O=C(CN1CCOC(Cn2cccn2)C1)Nc1ccncc1` (stereo not given) the value was -3.889%; for `CN1C(=O)C[C@@H]2[C@@H]1CCN2S(=O)(=O)Cc1ccccc1`, -5.88%.
Consider `Fc1ccc(CN2CCO[C@H]3[C@H](OCC4CC4)CC[C@@H]32)cc1.O=C(O)C(F)(F)F`, for which the “Percent Effect” value is reported as 2.778%.
Consider `CN(C)C(=O)CN1C[C@H]2CCN(c3ncccn3)CC[C@H]2S1(=O)=O.O=C(O)C(F)(F)F`, for which the “Percent Effect” value came out at -3.991%.
As to `CN(C(=O)c1ccccc1Cl)C1CCN(c2ccccn2)CC1`, the “Percent Effect” value is 11.04%.
Take `Cc1cc(NC(=O)CN2CCC(N3CCNC3=O)CC2)on1`: the “Percent Effect” value is reported as 131.4%.
For the compound `O=C(Cn1cccnc1=O)NCC1Cc2ccccc2O1` (stereo not given), the “Percent Effect” value is -8.588%.
Under `COc1ccc(C(=O)Cn2cnnc2[S+](C)[O-])cc1Cl` (stereo not given) stands -30.86%.
As for `COC(=O)CSc1nnc2[nH]c(=O)c3c(n12)CCCC3`, the “Percent Effect” value is reported as -5.705%.
For `Cc1ccc(N2C(=O)N[C@@H]3CCN(C(=O)C4CC4)[C@@H]3C2=O)cc1` the value was 11.16%; for `O=C(NC1CC1)[C@H]1CC[C@@H]2[C@@H](CCN2CCOCc2ccccc2)O1.O=C(O)C(F)(F)F`, 6.133%.
Consider `CCSc1cc(C(=O)NCc2ccccc2O)ccn1`, for which the “Percent Effect” value is on record as -4.116%.
Turning to `CC(=O)Nn1c(C)cc(CN2CCC(C(=O)N3CCCC3)CC2)c1C`, the “Percent Effect” value is 13.77%.
For `Cn1nc(Cn2ccnc2)c2c1CN(C(=O)c1ccoc1)C2.O=C(O)C(F)(F)F`, the “Percent Effect” value is on record as -63.76%.
For `CC(C)c1cc2c(s1)NC(c1ccccc1)NC2=O` (stereo not given) the value was 97.8%; for `CC(C)c1nccn1CCCNC(=O)c1ccc(-c2cn[nH]c2)nc1`, -8.447%; for `CCc1n[nH]c(C2CN(C(=O)Cc3ccc(C)nc3)CCO2)n1` (stereo not given), 17.82%.
Take `Cc1nc(NC(=O)C(C)N2CCN(c3ncccn3)CC2)sc1C` (stereo not given): the “Percent Effect” value is listed as -4.452%.
As to `CC(C)(C)c1nc(CN(CCC2CCCCC2)CC(N)=O)no1`, the “Percent Effect” value was found to be 228.2%.
`CCN(CC)CCNC(=O)c1ccc(-n2ccc3ccccc32)s1`: the “Percent Effect” value turned out to be 94.19%.
`CC(C)c1nsc(NC2CCOC3(CCCC3)C2)n1` (stereo not given): the “Percent Effect” value was -5.666%.
For `Cc1nc(SC2CCN(c3sccc3C#N)C2=O)oc1C` (stereo not given) the value was 85.81%; for `CC(=O)N(C)Cc1ccc(OCc2cccs2)cc1`, 14.59%.
For `CCCOCCCNc1nccc(-c2cn(C)nc2C)n1` the value was -3.491%.
Under `CN(CC(=O)NS(=O)(=O)c1ccc(F)cc1)Cc1ccccc1` stands -17.38%; under `O=C([C@H]1CCCO1)N1CCN(Cc2cccnc2)c2ncccc2C1`, 109.6%; under `c1coc(-c2nc(CN3CCOC(Cn4cccn4)C3)cs2)c1` (stereo not given), 16.31%.
Regarding `Cc1cc(C)n(C2CN(CC(O)c3ccc(F)cc3)C2)n1` (stereo not given), the “Percent Effect” value was -3.479%.
For `Cc1ccccc1N1CCCN(C(=O)c2cn(C)c3ccccc23)CC1` the value was 5.002%.
With `Cc1cc(C(=O)N2CCC(c3nnc(Cn4ccnc4)n3C)CC2)cs1`, the “Percent Effect” value is 95.2%.
Consider `Cc1ccc(CN2CC3(CCN(C(=O)C4CC4)CC3)CC2C(=O)O)o1` (stereo not given), for which the “Percent Effect” value came out at -15.03%.
As to `O=C(Cc1cccc(F)c1)NCCNCc1ccco1`, the “Percent Effect” value was -5.047%.
As to `CCOC(=O)CCCNc1nc(C(C)(C)C)nc2c1cnn2C`, the “Percent Effect” value is on record as 0.3135%.
`COc1cc2c(cc1OC)S(=O)(=O)N(Cc1ccc(C)cc1)C2=O`: the “Percent Effect” value is listed as -15.41%.
Regarding `CC(C)c1nc(C2CCCN(C(=O)c3ccc4c(c3)COC4)C2)no1` (stereo not given), the “Percent Effect” value is 126.8%.
With `CCn1c(C)nnc1CN(C)C1CCN(Cc2c(C)noc2C)C1` (stereo not given), the “Percent Effect” value turned out to be -8.892%.
For `Cc1ccc(CN2CCCC3(CCCCN3S(C)(=O)=O)C2)s1.O=C(O)C(F)(F)F` (stereo not given) the value was -28.3%; for `Cc1c[nH]nc1C1CCN(C(=O)C2CCC2)CC1`, 187.6%; for `COc1cc(NC(=O)NC2CC2)ccc1N1CCOC1=O`, -6.648%.
Take `Cc1ccoc1C(=O)N1CCC(n2cc(-c3ccsc3)nn2)CC1`: the “Percent Effect” value was -24.55%.
Under `CC(=O)N1CCC2(CC1)CC(C(C)C)=NO2` stands 118.9%.
For the compound `COc1ccccc1C(=O)Nc1c(F)c(C(=O)NC2CCCC2)nn1C`, the “Percent Effect” value came to 102.6%.
For `CC(CNC(=O)CCc1ccccn1)c1ccsc1` (stereo not given) the value was 1.276%; for `Cc1ccc(CN2CCc3ncnc(C4CCOC4)c3CC2)s1.O=C(O)C(F)(F)F` (stereo not given), -17.37%; for `O=C(Cc1cccs1)NCC1COCc2c(-c3ccoc3)nnn2C1` (stereo not given), -2.287%.
Under `CNS(=O)(=O)c1cccc(CNC(=O)c2c(C)nn(C)c2C)c1` stands -2.541%; under `Cc1nn(C)c(N(C)C)c1CNCc1cccnc1OC(C)C`, 107.9%; under `CCN(Cc1cccc(C(=O)Nc2ncc(C)s2)c1)[C@H]1COC[C@@H]1O`, -30.5%.
For `Cc1ccc(C(C)NC(=O)Nc2ccccc2CN2CCOCC2)o1` (stereo not given) the value was 2.687%; for `CCN(CC1COc2ccccc2O1)C(=O)C1=NN(C)C(=O)CC1` (stereo not given), 17.44%; for `CCCN(Cc1cnn(C)c1)S(=O)(=O)c1cc(C)cc(F)c1`, 91.35%.
With `CCCNC(=O)C1(Cc2cc(-c3ccccc3)no2)CCN(C(C)=O)C1` (stereo not given), the “Percent Effect” value came out at 76.91%.
Under `CCn1ccnc1CN1CCCC1Cn1cc(C)cn1` (stereo not given) stands 134.6%; under `OCC1(O)CCCN(Cc2noc(-c3ccccc3)n2)C1` (stereo not given), 97.27%.
For `CC1(C)CN(CC(F)(F)F)CCN1CC(=O)N1CCCCC1` the value was -2.434%.
Regarding `COC(=O)c1oc(CNC(C)(C)c2ccc3c(c2)OCO3)cc1C`, the “Percent Effect” value amounted to -12.91%.
With `CCS(=O)(=O)N1CCCC(c2nc3ccccc3n2C(C)C)C1` (stereo not given), the “Percent Effect” value came out at -13.43%.
Under `CCSCc1nc(O)c2nnn(C3CCN(Cc4ccoc4)CC3)c2n1` stands 124.7%.
`CC1CCc2n[nH]c(C(=O)NCCc3ccco3)c2C1` (stereo not given): the “Percent Effect” value is listed as 14.64%.
Under `Cn1cc(-c2cc(-c3cnn(C)c3)n(CC(=O)NC3CC3)n2)cn1` stands 98.73%.

Source of the values: ChEMBL document CHEMBL3988442, “University of Dundee, Small-Polar-MMV Screening Library” (2021).
